Reference: PubChem BioAssay (NCATS)
Results filed as inconclusive are left out. Calls of active or inactive are those of the source. Calls follow the shape of the dose curve; as a rule, active = well fitted curve in the direction sought with a large enough effect; inconclusive = small, poorly fitted or top-dose-only effect, or another doubt; inactive = no such curve, though single readings can be large; an effect the other way counts as inactive or inconclusive.

What was measured:
[1] = qHTS of pediatric cancer cell lines to identify multiple opportunities for drug repurposing: Primary screen for LAN-5 cells (AID 1347100); also: potency is read from the fitted curve at half-maximal effect
Outline: (§1)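 Viability after 48 h compound treatment at 37C, 500-1,000 cells/well, read as ATP luminescence with CellTiter-Glo. Primary screens used 11-point (MIPE, 0.78 nM-46 µM) or 8-point (NPC, 0.59 nM-46 µM) final concentrations; follow-up screens used 11-point dilutions.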

[2] = qHTS of pediatric cancer cell lines to identify multiple opportunities for drug repurposing: Primary screen for BT-12 cells (AID 1347101); also: nearly all actives have a fitted effect of over 25% in size; also: potency is read from the fitted curve at half-maximal effect
Outline: (§2)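 Cells (500-1,000/well) rested 5 h, then received compounds for 48 h; metabolically active cells were measured by CellTiter-Glo luminescence. Final concentrations spanned up to 46 µM (MIPE, 11-point) or 0.59 nM-46 µM (NPC, 8-point) in primary screens, 11-point in follow-ups.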

[3] = qHTS of pediatric cancer cell lines to identify multiple opportunities for drug repurposing: Primary screen for Rh18 cells (AID 1347102); also: nearly all actives have a fitted effect of over 65% in size; also: potency is read from the fitted curve at half-maximal effect
Outline: as §1

[4] = qHTS of pediatric cancer cell lines to identify multiple opportunities for drug repurposing: Primary screen for OHS-50 cells (AID 1347103); also: nearly all actives have a fitted effect of over 40% in size; also: potency is read from the fitted curve at half-maximal effect
Outline: as §2

[5] = qHTS of pediatric cancer cell lines to identify multiple opportunities for drug repurposing: Primary screen for RD cells (AID 1347104); also: nearly all actives have a fitted effect of over 55% in size; also: potency is read from the fitted curve at half-maximal effect
Outline: (§3)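 500-1,000 cells/well; 5 h pre-incubation 37 °C/5% CO2; compound pinned; 48 h; CellTiter-Glo, 15 min RT; luminescence. MIPE 11-pt from 0.78 nM, NPC 8-pt from 0.59 nM final. Bortezomib 2.3 µM final as positive control.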

[6] = qHTS of pediatric cancer cell lines to identify multiple opportunities for drug repurposing: Primary screen for MG 63 (6-TG R) cells (AID 1347105); also: nearly all actives have a fitted effect of over 50% in size; also: potency is read from the fitted curve at half-maximal effect
Outline: as §3

[7] = qHTS of pediatric cancer cell lines to identify multiple opportunities for drug repurposing: Primary screen for control Hh wild type fibroblast cells (AID 1347106); also: nearly all actives have a fitted effect of over 55% in size; also: potency is read from the fitted curve at half-maximal effect
Outline: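 Cells (500-1,000/well) in growth media were settled 5 h at 37 degrees C, then given compounds for 48 h. Viability was read as CellTiter-Glo luminescence. Primary runs used MIPE at 11 points (0.78 nM-46 µM) and NPC at 8 points (0.59 nM-46 µM); follow-ups used 11 points.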

[8] = qHTS of pediatric cancer cell lines to identify multiple opportunities for drug repurposing: Primary screen for Rh30 cells (AID 1347107); also: series mostly up to about 46 µM; nearly all actives have a fitted effect of over 75% in size
Outline: as §1

[9] = qHTS of pediatric cancer cell lines to identify multiple opportunities for drug repurposing: Primary screen for Rh41 cells (AID 1347108); also: nearly all actives have a fitted effect of over 70% in size; also: potency is read from the fitted curve at half-maximal effect
Outline: as §3

[10] = qHTS of pediatric cancer cell lines to identify multiple opportunities for drug repurposing: Confirmatory screen for NB1643 cells (AID 1347109); also: nearly all actives have a fitted effect of over 45% in size; also: potency is read from the fitted curve at half-maximal effect
Outline: as §1

[11] = qHTS of pediatric cancer cell lines to identify multiple opportunities for drug repurposing: Confirmatory screen for SK-N-MC cells (AID 1347111);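 also: cells exposed to compound for 48 h before the readout; nearly all actives have a fitted effect of over 70% in size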; also: potency is read from the fitted curve at half-maximal effect
Outline: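 SK-N-MC cells at 500-1,000 cells/well in growth media were pre-incubated 5 h, then exposed to compounds at 11-point dilutions for 48 h at 37 degrees C, 5% CO2. Viability was read as CellTiter-Glo luminescence.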

[12] = qHTS of pediatric cancer cell lines to identify multiple opportunities for drug repurposing: Confirmatory screen for BT-12 cells (AID 1347112); also: nearly all actives have a fitted effect of over 55% in size; also: potency is read from the fitted curve at half-maximal effect
Outline: as §1

[13] = qHTS of pediatric cancer cell lines to identify multiple opportunities for drug repurposing: Confirmatory screen for LAN-5 cells (AID 1347113); also: nearly all actives have a fitted effect of over 65% in size; also: potency is read from the fitted curve at half-maximal effect
Outline: as §1

[14] = qHTS of pediatric cancer cell lines to identify multiple opportunities for drug repurposing: Confirmatory screen for DAOY cells (AID 1347114); also: nearly all actives have a fitted effect of over 65% in size; also: potency is read from the fitted curve at half-maximal effect
Outline: (§4)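 Viability measured as metabolically active cells via CellTiter-Glo luminescence following 48 hours of compound exposure, 11-point dilutions in confirmatory testing. 500-1,000 cells/well plated 5 hours before dosing; controls were DMSO and 2.3 µM bortezomib.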

[15] = qHTS of pediatric cancer cell lines to identify multiple opportunities for drug repurposing: Confirmatory screen for SJ-GBM2 cells (AID 1347116); also: nearly all actives have a fitted effect of over 60% in size; also: potency is read from the fitted curve at half-maximal effect
Outline: as §4

[16] = qHTS of pediatric cancer cell lines to identify multiple opportunities for drug repurposing: Confirmatory screen for BT-37 cells (AID 1347117); also: nearly all actives have a fitted effect of over 55% in size; also: potency is read from the fitted curve at half-maximal effect
Outline: as §1

[17] = qHTS of pediatric cancer cell lines to identify multiple opportunities for drug repurposing: Confirmatory screen for MG 63 (6-TG R) cells (AID 1347119); also: nearly all actives have a fitted effect of over 55% in size; also: potency is read from the fitted curve at half-maximal effect
Outline: as §1

[18] = qHTS of pediatric cancer cell lines to identify multiple opportunities for drug repurposing: Confirmatory screen for control Hh wild type fibroblast cells (AID 1347121); also: nearly all actives have a fitted effect of over 70% in size
Outline: as §1

[19] = qHTS of pediatric cancer cell lines to identify multiple opportunities for drug repurposing: Confirmatory screen for Rh41 cells (AID 1347123);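 also: 48 h compound exposure; nearly all actives have a fitted effect of over 60% in size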; also: potency is read from the fitted curve at half-maximal effect
Outline: as §1

[20] = qHTS of pediatric cancer cell lines to identify multiple opportunities for drug repurposing: Confirmatory screen for A673 cells (AID 1347110); also: nearly all actives have a fitted effect of over 65% in size; also: potency is read from the fitted curve at half-maximal effect
Outline: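 A673 cells seeded at 500-1,000 cells/well, rested 5 h, then dosed; primary MIPE 11-point (0.78 nM to 46 µM), NPC (0.59 nM to 46 µM); confirmatory 11-point. CellTiter-Glo luminescence after 48 h.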

Measured: Potency

COP(=O)(OC)C(O)C(Cl)(Cl)Cl (stereo not drawn)
inactive: [1] | [2] | [3] | [4] | [5] | [6] | [7] | [8] | [9]

C[N+]1(CCC(C(N)=O)(c2ccccc2)c2ccccc2)CCCCC1
inactive: [1] | [2] | [3] | [4] | [5] | [6] | [7] | [8] | [9]

ClC1=C(Cl)C2(Cl)C(CBr)CC1(Cl)C2(Cl)Cl (stereo not drawn)
active: [11] 10.4 µM
not listed: [20]
inactive: all other assays above

CCOC(=O)C(c1c(O)c2ccccc2oc1=O)c1c(O)c2ccccc2oc1=O
inactive: [1] | [2] | [3] | [4] | [5] | [6] | [7] | [8] | [9]

CCOC(C(=O)OCCN(C)C)(c1ccccc1)c1ccccc1
inactive: [1] | [2] | [3] | [5] | [6] | [7] | [8] | [9]

COc1ccc2[nH]cc(CCN(C(C)C)C(C)C)c2c1
inactive: [1] | [2] | [3] | [5] | [6] | [7] | [8]

COc1cc(CC(C)N)cc2c1OCO2 (stereo not drawn)
inactive: [1] | [2] | [3] | [5] | [6] | [7] | [8] | [9]

CN(C)CCc1c[nH]c2ccc(O)cc12
inactive: [1] | [2] | [3] | [4] | [6] | [7] | [8]

CC[C@H](O)C(C[C@H](C)N(C)C)(c1ccccc1)c1ccccc1
active: [9] 44.1 µM
inactive: [1] | [2] | [3] | [4] | [7]

Oc1ccc2[nH]cc(CCCCN3CC=C(c4ccccc4)CC3)c2c1
inactive: [6] | [7] | [8] | [9]
active: [1] 11.9 µM | [2] 15.5 µM | [4] 27.6 µM

CCc1ccc(C2CCNCC2)cc1
not listed: [4] | [15]
inactive: all other assays above

ClCCCN1CCN(c2cccc(Cl)c2)CC1
inactive: [1] | [2] | [3] | [5] | [6] | [7] | [8] | [9]

COc1cc(C[C@@H](C)N)c(OC)cc1Br
inactive: [1] | [2] | [3] | [6] | [7] | [8] | [9]

CC(C(O)c1ccccc1)N(C)C/C=C/c1ccccc1 (stereo not drawn)
inactive: [1] | [2] | [3] | [5] | [6] | [7] | [8] | [9]

CN(C)CCc1c[nH]c2ccccc12
inactive: [1] | [2] | [3] | [5] | [6] | [7] | [8] | [9]

C[C@]12CC[C@H](O)CC1=CC[C@@H]1[C@@H]2CC[C@]2(C)C(=O)CC[C@@H]12
inactive: [1] | [2] | [3] | [5] | [6] | [7] | [8] | [9]

CN(C)CCc1c[nH]c2cccc(O)c12
inactive: [2] | [3] | [4] | [6] | [7] | [8] | [9]
active: [1] 38.2 µM

CCC(=O)OC1(c2ccccc2)CCN(C)CC1
inactive: [1] | [2] | [3] | [5] | [6] | [7] | [8]

C[C@]12C=CC(=O)C=C1CC[C@@H]1[C@@H]2CC[C@@]2(C)[C@H]1CC[C@]2(C)O
inactive: [1] | [2] | [3] | [5] | [6] | [7] | [8]

C[C@H]1CNCCc2ccc(Cl)cc21
inactive: [1] | [2] | [3] | [5] | [6] | [7] | [8]

C[C@@H]1O[C@@H](O[C@@H]2C=C3CC[C@@H]4[C@H](CC[C@]5(C)[C@@H](c6ccc(=O)oc6)CC[C@]45O)[C@@]3(C)CC2)[C@H](O)[C@H](O)[C@H]1O
inactive: [8]
active: [1] 0.0106 µM | [2] 0.0031 µM | [4] 0.0025 µM | [5] 0.0015 µM | [6] 0.0017 µM | [7] 0.0075 µM | [10] 0.0827 µM | [20] 0.0585 µM | [11] 0.0293 µM | [12] 0.0414 µM | [13] 0.0585 µM | [15] 0.0465 µM | [16] 0.0147 µM | [17] 0.0083 µM

O=C1CN2CCOC2(c2ccccc2Cl)c2cc(Cl)ccc2N1 (stereo not drawn)
inactive: [1] | [2] | [3] | [5] | [6] | [7] | [8]

CCCCCCCCCCCC[N+](C)(C)CCOc1ccccc1
active: [1] 23.7 µM | [2] 24.6 µM | [3] 8.41 µM | [4] 4.9 µM | [5] 23.7 µM | [10] 11.7 µM | [20] 8.27 µM | [11] 7.37 µM | [13] 14.7 µM | [14] 18.5 µM | [16] 20.8 µM | [17] 20.8 µM | [19] 7.37 µM
inactive: [7]

CCCCCCCCC(=O)NCc1ccc(O)c(OC)c1
active: [1] 0.001 µM | [4] 0.001 µM
not listed: [6] | [9] | [11]
inactive: all other assays above
